Calls of active or inactive are those of the source.
Assays:
[1] = binders of probe aFSTL3 on microarray, primary screen, stem cell growth factor project, biochemical, small-molecule microarray, fluorescence 635/667 (AID 1064); conditions: higher = more signal;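 note: measures binding of the biotinylated anti-FSTL3 antibody to printed compounds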
[2] = binders from COS7 lysate, DM2A8 probe, primary screen, torsin A project, cell lysate, small-molecule microarray, fluorescence 635/667 (AID 1065); conditions: higher = more signal, COS7 lysate expressing mutant human TOR1A
[3] = binders of probe aFGF2 on microarray, primary screen, stem cell growth factor project, biochemical, small-molecule microarray, fluorescence 635/667 (AID 1067); conditions: higher = more signal;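 note: measures binding of biotinylated aFGF2 protein to printed compounds on slides; z-score merges feature fluorescence and signal-to-noise across triplicate slides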
[4] = binders of probe aFGF10 on microarray, primary screen, stem cell growth factor project, biochemical, small-molecule microarray, fluorescence 635/667 (AID 1071); conditions: higher = more signal;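 note: score merges 667 nm spot intensity and signal to noise from triplicate slides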
[5] = biological target: Neurogenic locus notch homolog protein 2 (Homo sapiens) (UniProt Q04721); test: Notch2 binders on small-molecule microarrays, primary screen, biochemical, small-molecule microarray, 635 nm fluorescence, stem cell growth factors (AID 1073); conditions: Notch2 binding, higher = more signal
Sequence of Neurogenic locus notch homolog protein 2 (Homo sapiens) (Q04721 whole entry, looked up, canonical isoform): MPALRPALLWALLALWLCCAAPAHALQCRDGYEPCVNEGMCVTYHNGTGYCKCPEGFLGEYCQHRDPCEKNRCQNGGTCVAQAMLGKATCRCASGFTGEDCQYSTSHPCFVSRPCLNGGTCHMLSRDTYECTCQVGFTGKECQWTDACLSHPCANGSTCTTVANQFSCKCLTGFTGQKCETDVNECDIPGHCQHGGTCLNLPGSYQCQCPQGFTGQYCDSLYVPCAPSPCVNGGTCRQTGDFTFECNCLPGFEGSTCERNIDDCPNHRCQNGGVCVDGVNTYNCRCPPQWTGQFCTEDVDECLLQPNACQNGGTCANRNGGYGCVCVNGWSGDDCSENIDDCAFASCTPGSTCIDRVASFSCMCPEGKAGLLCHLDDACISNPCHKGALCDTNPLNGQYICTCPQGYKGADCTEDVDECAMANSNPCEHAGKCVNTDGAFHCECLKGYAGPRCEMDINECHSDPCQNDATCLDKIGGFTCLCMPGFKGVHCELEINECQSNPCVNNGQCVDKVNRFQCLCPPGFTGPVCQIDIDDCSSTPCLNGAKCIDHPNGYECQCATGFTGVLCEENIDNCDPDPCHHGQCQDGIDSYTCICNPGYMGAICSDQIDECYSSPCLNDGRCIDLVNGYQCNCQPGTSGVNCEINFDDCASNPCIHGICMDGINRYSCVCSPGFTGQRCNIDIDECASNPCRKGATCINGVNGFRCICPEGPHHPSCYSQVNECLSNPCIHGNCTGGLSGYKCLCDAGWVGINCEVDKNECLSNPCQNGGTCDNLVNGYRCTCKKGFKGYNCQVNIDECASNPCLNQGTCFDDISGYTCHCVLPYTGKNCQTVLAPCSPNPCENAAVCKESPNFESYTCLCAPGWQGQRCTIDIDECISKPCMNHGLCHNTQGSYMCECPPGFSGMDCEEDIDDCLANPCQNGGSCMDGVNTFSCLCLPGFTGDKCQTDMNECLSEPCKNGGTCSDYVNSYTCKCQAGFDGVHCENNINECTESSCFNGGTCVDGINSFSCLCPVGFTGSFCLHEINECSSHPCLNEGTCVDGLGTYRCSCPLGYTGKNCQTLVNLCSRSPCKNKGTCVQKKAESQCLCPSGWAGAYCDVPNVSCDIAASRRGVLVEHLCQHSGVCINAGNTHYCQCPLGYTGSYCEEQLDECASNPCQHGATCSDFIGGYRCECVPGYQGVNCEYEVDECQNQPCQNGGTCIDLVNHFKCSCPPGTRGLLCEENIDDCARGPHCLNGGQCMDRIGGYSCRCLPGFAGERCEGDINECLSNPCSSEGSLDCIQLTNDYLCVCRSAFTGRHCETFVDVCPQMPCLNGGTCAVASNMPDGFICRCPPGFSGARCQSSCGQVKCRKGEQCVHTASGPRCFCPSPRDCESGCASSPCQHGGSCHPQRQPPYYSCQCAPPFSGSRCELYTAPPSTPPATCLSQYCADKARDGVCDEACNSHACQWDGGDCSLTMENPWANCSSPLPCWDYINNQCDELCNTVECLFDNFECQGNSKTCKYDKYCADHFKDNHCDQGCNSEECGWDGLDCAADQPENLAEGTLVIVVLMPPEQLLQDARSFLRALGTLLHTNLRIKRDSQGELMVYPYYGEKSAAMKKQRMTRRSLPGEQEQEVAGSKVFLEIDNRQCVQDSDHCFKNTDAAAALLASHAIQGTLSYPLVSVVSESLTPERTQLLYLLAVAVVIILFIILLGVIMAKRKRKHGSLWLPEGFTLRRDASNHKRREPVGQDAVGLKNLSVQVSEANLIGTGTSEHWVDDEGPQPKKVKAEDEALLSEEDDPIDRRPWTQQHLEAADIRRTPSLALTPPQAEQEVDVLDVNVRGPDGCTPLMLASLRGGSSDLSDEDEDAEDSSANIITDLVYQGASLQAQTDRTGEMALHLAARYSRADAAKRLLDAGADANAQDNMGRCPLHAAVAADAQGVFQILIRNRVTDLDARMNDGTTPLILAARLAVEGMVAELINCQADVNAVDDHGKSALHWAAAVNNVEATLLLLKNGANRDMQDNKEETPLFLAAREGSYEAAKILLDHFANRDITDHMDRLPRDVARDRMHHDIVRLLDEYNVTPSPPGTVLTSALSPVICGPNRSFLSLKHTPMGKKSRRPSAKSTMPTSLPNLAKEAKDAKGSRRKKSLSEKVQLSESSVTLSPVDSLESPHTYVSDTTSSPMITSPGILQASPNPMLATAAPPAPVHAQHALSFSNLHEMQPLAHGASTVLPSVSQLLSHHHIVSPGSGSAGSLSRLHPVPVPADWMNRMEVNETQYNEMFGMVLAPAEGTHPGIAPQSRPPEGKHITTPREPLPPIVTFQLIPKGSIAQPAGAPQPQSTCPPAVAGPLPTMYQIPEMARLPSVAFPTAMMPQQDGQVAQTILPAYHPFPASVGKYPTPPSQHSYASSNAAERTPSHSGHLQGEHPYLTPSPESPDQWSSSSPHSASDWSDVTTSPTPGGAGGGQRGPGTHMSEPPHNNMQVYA

[6] = biological target: Pro-neuregulin-1, membrane-bound isoform (Homo sapiens) (UniProt Q02297); test: NRG1 binders on small-molecule microarrays, primary screen, psychiatric disease protein project, biochemical, small-molecule microarray, fluorescence 635/667 (AID 1075); conditions: NRG1 binding, 635 nm fluorescence, higher = more signal;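 note: score combines 667 nm spot fluorescence with signal to noise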
Sequence of Pro-neuregulin-1, membrane-bound isoform (Homo sapiens) (Q02297 whole entry, looked up, the tested form may be a part, canonical isoform): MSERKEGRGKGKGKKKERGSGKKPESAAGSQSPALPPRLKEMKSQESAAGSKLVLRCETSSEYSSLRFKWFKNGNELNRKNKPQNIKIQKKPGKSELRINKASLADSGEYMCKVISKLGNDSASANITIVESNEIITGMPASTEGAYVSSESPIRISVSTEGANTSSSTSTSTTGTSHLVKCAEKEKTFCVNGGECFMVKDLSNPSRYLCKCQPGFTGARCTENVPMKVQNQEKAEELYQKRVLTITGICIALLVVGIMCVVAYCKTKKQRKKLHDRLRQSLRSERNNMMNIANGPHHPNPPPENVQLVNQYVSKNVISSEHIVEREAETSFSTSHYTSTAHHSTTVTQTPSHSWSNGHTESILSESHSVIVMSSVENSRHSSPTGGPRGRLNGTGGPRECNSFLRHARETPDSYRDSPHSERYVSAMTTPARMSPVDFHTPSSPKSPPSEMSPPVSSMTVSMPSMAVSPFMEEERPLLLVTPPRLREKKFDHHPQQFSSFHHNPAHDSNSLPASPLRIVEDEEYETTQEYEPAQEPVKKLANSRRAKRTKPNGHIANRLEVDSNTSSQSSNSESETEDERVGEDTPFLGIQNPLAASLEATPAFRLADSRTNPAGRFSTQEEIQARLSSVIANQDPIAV

[7] = test system: Neuregulin-1 EGF-like domain; test: binders of neuregulin-1 EGF-like domain, primary screen, biochemical, small-molecule microarray, 635 nm fluorescence (AID 1081); conditions: small-molecule microarray binding, higher = more signal;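 note: binding of the protein to compounds printed on small-molecule microarray slides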
[8] = FRG1 promoter luciferase signal modulators, primary screen, FRG1 inhibition for FSHD, cell-based, C2C12 myotubes, firefly/Renilla luciferase, luminescence (AID 1084); conditions: higher = more signal, called active from +8 up or from −8 down
[9] = binders of probe aFST on microarray, primary screen, stem cell growth factor project, biochemical, small-molecule microarray, fluorescence 635/667 (AID 1086); conditions: higher = more signal;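 note: score merges 667 nm fluorescence with signal-to-noise of each printed compound spot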
[10] = binders of probe aHhip on microarray, primary screen, stem cell growth factor project, biochemical, small-molecule microarray, fluorescence 635/667 (AID 1087); conditions: higher = more signal;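 note: score merges spot fluorescence at 667nm with spot signal to noise ratio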
[11] = test system: PRMT1 (protein arginine N-methyltransferase 1); test: PRMT1 binders on small-molecule microarrays, primary screen, biochemical, small-molecule microarray, 635 nm fluorescence (AID 1088); conditions: small-molecule microarray binding, higher = more signal;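 note: binding of Prmt1 protein to compounds spotted on small-molecule microarray slides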
[12] = yeast growth modulation, basal conditions, primary screen, YJM789 clinical isolate, OD600, 24 h (AID 1089);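 note: growth of clinical yeast isolate S. cerevisiae YJM 789 seeded 1000 cells per well; test concentration not given here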; conditions: S. cerevisiae YJM789 growth, higher = more signal, called active from +8 up or from −8 down
[13] = fission yeast growth modulation, primary screen, strain 972, OD600, 24 h, no modulator (AID 1090);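 note: basal condition with compound alone and no growth modifier present; test concentration not given here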; conditions: S. pombe 972 growth, higher = more signal, called active from +8 up or from −8 down
[14] = S. cerevisiae growth modulation with rapamycin, primary screen, strain BY4716, OD600, 96 h (AID 1091); conditions: higher = more signal, called active from +8 up or from −8 down; note: test concentration not given here
[15] = biological target: Torsin-1A-interacting protein 2 (Homo sapiens) (UniProt Q8NFQ8); test: LULL1 binders on small-molecule microarray, primary screen, cell lysate, human LULL1 lysate, 635/667 nm fluorescence (AID 1092); conditions: hLULL1 lysate binding, 635 nm fluorescence, higher = more signal;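 note: probe is lysate of COS7 cells overexpressing human LULL1; score merges per-feature 667 nm fluorescence with signal-to-noise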
Sequence of Torsin-1A-interacting protein 2 (Homo sapiens) (Q8NFQ8 whole entry, looked up): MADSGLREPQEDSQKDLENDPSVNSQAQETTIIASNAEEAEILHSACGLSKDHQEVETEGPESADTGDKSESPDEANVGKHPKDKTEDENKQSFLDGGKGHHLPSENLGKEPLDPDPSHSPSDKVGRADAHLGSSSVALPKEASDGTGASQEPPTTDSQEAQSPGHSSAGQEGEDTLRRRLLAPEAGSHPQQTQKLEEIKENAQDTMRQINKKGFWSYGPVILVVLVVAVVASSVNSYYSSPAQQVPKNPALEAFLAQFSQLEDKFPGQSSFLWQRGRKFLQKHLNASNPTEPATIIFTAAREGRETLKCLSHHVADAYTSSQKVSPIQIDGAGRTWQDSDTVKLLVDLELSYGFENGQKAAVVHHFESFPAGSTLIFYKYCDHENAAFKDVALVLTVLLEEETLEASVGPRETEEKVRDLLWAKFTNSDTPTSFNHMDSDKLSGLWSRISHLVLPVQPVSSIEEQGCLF

[16] = E. coli growth modulation, two-sided OD650, primary screen, E. coli filamentation project, strain DRC41, 24 h (AID 1093); conditions: OD650, 24 h, higher = more signal, called active from +8 up or from −8 down;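 note: MC1000 strain lacking acrAB efflux and sulA so SOS filamentation is blocked; test concentration not given here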
[17] = small-molecule microarray binders of probe aLefty2, primary screen, biochemical, biotinylated probe, 635/667 nm fluorescence (AID 1094); conditions: higher = more signal;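 note: score merges spot fluorescence near 667 nm with spot signal-to-noise ratio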
[18] = test system: Noggin (protein binding on small-molecule microarray); test: Noggin binders on small-molecule microarray, primary screen, biochemical, 635/667 nm fluorescence (AID 1095); conditions: 635 nm fluorescence, higher = more signal;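 note: score merges 667 nm feature fluorescence with signal to noise over triplicate slides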
[19] = biological target: Neurogenic locus notch homolog protein 3 (Homo sapiens) (UniProt Q9UM47); test: NOTCH3 binders on small-molecule microarray, primary screen, biochemical, 635/667 nm fluorescence (AID 1096); conditions: NOTCH3 binding, 635 nm fluorescence, higher = more signal
[20] = small-molecule microarray binders of probe aEGFR, primary screen, biochemical, biotinylated probe, 635/667 nm fluorescence (AID 1097); conditions: higher = more signal;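 note: probe is a biotinylated anti-EGFR antibody binding compounds printed on slides; score combines fluorescence near 667 nm and signal to noise of each spot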

SMILES | composite z-score [1] | composite z-score [2] | composite z-score [3] | composite z-score [4] | composite z-score [5] | composite z-score [6] | composite z-score [7] | z-score [8] | composite z-score [9] | composite z-score [10] | composite z-score [11] | z-score [12] | z-score [13] | z-score [14] | composite z-score [15] | z-score [16] | composite z-score [17] | composite z-score [18] | composite z-score [19] | composite z-score [20]
COc1ccc(O[C@H]2C=C[C@@H](c3ccccc3)O[C@@H]2COC(=O)CCC(C)=NOC[C@@H](O)[C@H]2O[C@@H]3OC(C)(C)O[C@@H]3[C@H]2O)cc1 | -0.522 | 0.62 | -0.102 | 0.497 | 0.624 | 0.0094 | 0.724 | 0.452 (inactive) | 0.659 | -0.0994 | 1.34 | 0.671 (inactive) | 0.0839 (inactive) | -0.37 (inactive) | 1.48 | 0.875 (inactive) | -0.103 | 1.41 | 0.763 | -0.0592
CO[C@@H]1COC(=O)CC=C[C@H](C)[C@H](OC)COC(=O)[C@H](C)NC(=O)CC=C[C@H]1C | -0.729 | 1.42 | -0.132 | -0.267 | -0.316 | -0.63 | 0.347 | -0.175 (inactive) | 0.0458 | -0.0491 | 1.53 | 0.419 (inactive) | -0.245 (inactive) | 0.329 (inactive) | -0.207 | 1.2 (inactive) | -0.228 | 1.83 | 0.273 | -0.0109
C#CCCCON=C1[C@H]2CCn3c(=O)n(-c4ccccc4)c(=O)n3[C@H]2[C@H](O)[C@@H]2O[C@H]12 | -0.306 | 0.0575 | -0.24 | 0.201 | 0.47 | -0.0335 | 0.478 | -1.91 (inactive) | 0.212 | -0.134 | 0.192 | -1.65 (inactive) | -0.813 (inactive) | -0.864 (inactive) | 0.463 | -0.623 (inactive) | -0.202 | 0.422 | 0.496 | -0.0938
C[C@@H](c1ccccc1)N1C(=O)[C@H]2[C@H]3[C@H](O)[C@H](O)CC(=NO[C@@H]4O[C@H](CO)[C@@H](O)[C@H](O)[C@H]4O)[C@H]3CC[C@H]2C1=O | -0.528 | -0.0577 | -0.0291 | 0.303 | 0.473 | 0.0437 | 0.343 | -0.412 (inactive) | 0.0934 | -0.0383 | -0.997 | -0.264 (inactive) | 1.06 (inactive) | 0.749 (inactive) | 0.288 | 0.466 (inactive) | -0.0928 | 0.587 | 0.675 | -0.0223
CCN1C(=O)[C@H]2[C@H]3[C@H](O)[C@H](O)CC(=NNC(=O)OCc4ccc(OC)cc4)[C@@H]3CC[C@H]2C1=O | 1.28 | -0.0691 | -0.0235 | 0.0306 | -0.213 | -0.295 | -0.46 | 0.127 (inactive) | 0.508 | -0.374 | -0.235 | -1.31 (inactive) | -1.45 (inactive) | -0.287 (inactive) | 0.0228 | 0.214 (inactive) | 0.241 | 0.51 | -0.428 | -0.113

— PubChem BioAssay
